For 40 compounds, growth results are on record in PubChem BioAssay (NCI).

Molecules are shown by their SMILES. About 83,000 compounds went through this panel and 20% of them were active in at least one assay; those are over-represented in the sample as a whole.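 Single-dose data. Exposure time 48 hours. Values below 10 considered active.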 Values without a mark were called inactive. Activity calls are given as the source filed them.

This test deals with HT29 colon. In words: NCI-60 one-dose screen, 48 h (100 = growth as untreated, 0 = no growth, -100 = all killed). The settings on record: 10 µM unless noted. The procedure: Growth inhibition of the HT29 human tumor cell line is measured as a screen for anti-cancer activity. Cells are grown in 96 well plates and exposed to the test compound for 48 hours. Compounds are tested at a single concentration, which is 10^-5 M for most compounds. The reported endpoint is percent growth (GI% or GIPRCNT), where numbers from 0 - 100% represent growth inhibition, and numbers from -100% - 0 represent cell death. For example, a value of 40 represents 60% growth inhibition. A value of 0 means no net growth occurred over the course of the experiment. A value of -40 indicates 40% of cells at the beginning of the experiment died by the end of the experiment. A value of -100 means all cells are dead at the end of the experiment.
NCI-60 Human Tumor Cell Lines Screen was performed using the standard one-dose NCI protocol, which is described in more detail at https://dtp.cancer.gov/discovery_development/nci-60/default.htm.
Compounds with GIPRCNT values below 10 were considered active. Activity score was based on GIPRCNT using the following formula: […]
Score is 0 for GIPRCNT values of 100 or above, 50 for GIPRCNT values of 0, and 100 for GIPRCNT values of -100.
Regarding `CCOc1ccc(/C=N/Nc2cc(C)nc3ccc(Br)cc23)cc1`, the growth is 100%. `COc1cc(/C=C\c2cc(OC)c(OC)c(OC)c2)cc(N)c1OC`: the growth is 87%. In the case of `Cc1nc(N)nc(N[C@@H](C)c2nc3cccc(NCc4ccc(C(=O)NO)cc4)c3c(=O)n2-c2ccccc2)n1`, the growth is 77.3%. The figure for `NC(=S)N1N=C(c2ccccc2)CC1c1cn(-c2ccccc2)nc1-c1ccc(OCc2ccccc2)cc1` (stereo not given) is 95.9%; for `CN1CCC(=C(c2ccccc2)c2ccccc2)C(c2ccccc2)C1` (stereo not given) it is 82.9%; for `O=C1c2cccc3c(-c4ccc5c(c4)ncn5C4CCCCC4)ccc(c23)C(=O)N1CCO` it is 83.6%. The figure for `Cn1cc(-c2nc(-c3c[nH]c4c(Cl)nccc34)cs2)c2cc(Br)ccc21` is 74.9%. On to `O=C(O)c1ccc(NCc2cn(-c3ccc(C(F)(F)F)cc3)nc2-c2ccc(C(=O)O)cc2)cc1`, for which the growth was 108%. The figure for `NNC(=O)c1ccc(-n2nc(-c3ccccc3)c3ccccc32)cc1` is 103%; for `CC(C)(C)[Si](C)(C)OC1[C@@H](O[Si](C)(C)C(C)(C)C)[C@@H](CNC(=O)NC(=O)CCl)O[C@H]1n1cnc2c(NC(=O)Nc3ccccc3)ncnc21` (stereo not given in full) it is -48.1% (active). As for `CCNC(=O)Oc1ccc(/C(=C(\C)c2ccccc2)c2ccc(OCCN(CC)CC)cc2)cc1`, the figure is 15.3%; as for `CC(=O)Nc1ccc(-c2ccc3c(c2)NC(=O)/C3=C\c2ccc[nH]2)cc1`, 90.6%; as for `CC(=O)O[C@@H]1C2CCC3C(CC[C@@]4(C)C3CC[C@@H]4C(C)N(C)C)[C@@]2(C)CC[C@@H]1NC(=O)C=C(C)C` (stereo not given in full), -39.5% (active). As for `CC1(C)CC(=O)C2=C(C1)N(c1ccc(F)cc1F)C(N)=C(C#N)C2c1cc(Br)ccc1F` (stereo not given), the figure is 83.5%. For the compound `COc1cc2c(=O)n(CCN)c3c4cc5c(cc4ccc3c2cc1OC)OCO5`, the growth is -89.8% (active). As for `CCOC(=O)c1cc(C#N)n2ccc3ccccc3c12`, the figure is 101%; as for `COc1cc(C2=NN(C(C)=O)C(c3cc(OC)c(OC)c(OC)c3)C2)ccc1O` (stereo not given), 8.21% (active); as for `CCC(CC)NCC(C)(C)O`, 108%. For `COc1ccc2nc(-c3ccc(-c4noc(-c5cc(OC)c(OC)c(OC)c5)n4)cc3)[nH]c2c1`, the growth is 20.2%.

As for `CC1=C(C(=O)/C=C/c2ccc(N(C)C)cc2)C(c2ccccc2)NC(=S)N1` (stereo not given), the growth was 102%. The figure for `O=C(Cn1c(C(=O)c2ccccc2)nc2ccccc21)c1ccc(F)cc1` is 23.3%. As for `Cn1nc(CC#N)c2c(=N)n(N)cnc21`, the figure is 116%; as for `O=C1Nc2cc(-c3cccc([N+](=O)[O-])c3)ccc2/C1=C/c1ccc[nH]1`, 91.1%; as for `CCN1C(=O)/C(=C/C(=O)OC)S/C1=N\NC(=O)c1cc2ccc1/C=C\c1ccc(cc1)/C=C\2`, 45.2%. Turning to `O=C1c2cccc3c(-c4ccc5c(c4)ncn5C4CCCCC4)ccc(c23)C(=O)N1c1nc2ccccc2s1`, the growth was 84%. As for `O=C(CCN1CCCC1)Nc1ccc2c(NCCCc3ccccc3)c3ccccc3nc2c1`, the figure is 3.74% (active); as for `O=C1Nc2cc(-c3cccc(O)c3)ccc2/C1=C/c1ccc[nH]1`, 83.3%; as for `O=C1CC(=O)OC(c2ccc([N+](=O)[O-])cc2)O1`, -39.5% (active). The figure for `COc1cc(-c2cc(-c3ccc(N(C)C)cc3)nc(N3CCOCC3)c2C#N)cc(OC)c1OC` is 12.1%. As for `c1ccc2c(-c3nccs3)c[nH]c2c1`, the figure is 98.9%; as for `O=C(/C=C/c1c(-c2ccc(Cl)cc2)nn(-c2ccccc2)c1C(F)(F)F)c1ccc(Cl)cc1`, 89.9%. On to `Nc1c(C(=O)Nc2ccnc3ccccc23)sc2nc3c(cc12)CN(Cc1ccccc1)CC3`, for which the growth is 103%. As for `COc1ccc(CCn2cncc2-c2c[nH]c3ccccc23)cc1`, the figure is 82.9%.

Consider `CNC(=O)c1cc(Cn2nc(C)c(NC(=O)Nc3ccc(Cl)c(C(F)(F)F)c3)c2C)ccn1`, for which the growth is 92.4%. As for `O=C(c1ccccc1)N1N=C(c2ccc(-n3ccc(C(F)(F)F)n3)c(F)c2)CC1c1ccc[nH]1` (stereo not given), the figure is 98.8%; as for `CCOC(=O)Oc1c(OC)cc(C(=O)c2ccc(OC)c(O)c2OC)cc1OC`, 29.5%. As for `COc1cc2c(c(OC)c1OC)-c1ccc(NNC(=S)N(Cc3cccc(C[N+](Cc4cccc(CNC56CC7CC(CC(C7)C5)C6)c4)(Cc4cccc(CNC56CC7CC(CC(C7)C5)C6)c4)Cc4cccc(CN(C(=S)NNc5ccc6c(cc5=O)[C@@H](NC(C)=O)CCc5cc(OC)c(OC)c(OC)c5-6)C56CC7CC(CC(C7)C5)C6)c4)c3)C34CC5CC(CC(C5)C3)C4)c(=O)cc1[C@@H](NC(C)=O)CC2` (stereo not given in full), the figure is -5.79% (active); as for `C=C(C)[C@@H]1CC[C@]2(C(=O)N[C@H](CO)Cc3ccccc3)CC[C@]3(C)[C@H](CC[C@@H]4[C@@]5(C)CCCNC(C)(C)[C@@H]5CC[C@]43C)[C@@H]12`, -86.1% (active); as for `COc1ccc(-c2cnc3c(-c4cccc5cnccc45)cnn3c2)cc1`, 41.3%.

With `COc1cc2c(c(O)c1Br)C(=O)c1c(O)cc(C[C@H](C)O)cc1[C@H]2[C@H]1c2cc(C[C@H](C)O)cc(O)c2C(=O)c2c1cc(OC)c(Br)c2O`, the growth was 11%.
